The list is not random: actives were taken first. Their share in the collection is about 2.9%.
SNCA viab count: cell viability loss counter-screen; HEK-293-SNCA-luc viability, GF-AFC fluorescence, 24 h; actives 0.12% (n = 150,000); Potency, µM (highest dose often 57.1 µM), for inactives: at the top dose activity change, negative = cytotoxicity, actives largely listed as cytotoxic;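 also: potency is read from the fitted curve at half-maximal effect; 0% = DMSO-treated cells and -100% = medium-only wells without cells; nearly all actives have a fitted effect of over 30% in size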
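HEK-293-SNCA-luc cells (1500/well) plated 24 h, then exposed 24 h to a dilution series; GF-AFC added 30 min at 37C, fluorescence 405/540 nm; normalised to medium-only and DMSO wells, Hill fit.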
IP6K1 inh: blocks human inositol hexakisphosphate kinase 1; actives 0.81% (n = 140,000); IP6K1 kinase, ADP-Glo luminescence, 2 h; hits give low values; activity change, % (series mostly up to about 58 µM); in the data active = activity change below about -25%; also: % is scaled to controls: 0 for no effect and ±100 for the full control effect
Target sequence (Q92551 whole entry, looked up): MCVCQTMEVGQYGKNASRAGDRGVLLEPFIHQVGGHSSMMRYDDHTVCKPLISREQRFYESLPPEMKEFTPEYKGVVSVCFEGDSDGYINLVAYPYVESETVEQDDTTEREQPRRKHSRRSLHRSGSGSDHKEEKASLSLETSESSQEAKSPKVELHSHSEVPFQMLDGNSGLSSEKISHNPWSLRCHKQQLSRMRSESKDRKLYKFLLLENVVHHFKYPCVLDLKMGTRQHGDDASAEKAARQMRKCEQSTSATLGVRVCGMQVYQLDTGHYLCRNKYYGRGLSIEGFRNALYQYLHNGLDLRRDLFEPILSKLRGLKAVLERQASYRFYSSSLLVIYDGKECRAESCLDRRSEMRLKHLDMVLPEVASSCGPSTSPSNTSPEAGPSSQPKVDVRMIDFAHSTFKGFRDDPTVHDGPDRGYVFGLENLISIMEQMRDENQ
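ADP-Glo luminescence measures ADP made by human IP6K1 during a 2 h RT reaction with ATP/IP6 (mix at 1.3 mM/130 uM); top library doses 57.5 and 19.1 uM final.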
KDM5B inhibitor: inhibitors of human KDM5B histone demethylase | Q9UGL1 | Potency, µM (doses to about 57.7 µM), actives largely listed as inhibitors | KDM5B demethylase, FDH-coupled NADH fluorescence (FDH is formaldehyde dehydrogenase) | actives 2.6% (n = 220,000); also: potency is read from the fitted curve at half-maximal effect; 0% is about no effect; nearly all actives have a fitted effect of over 70% in size
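Compound dilutions met 200 nM (final) KDM5BΔAP for 10 min at room temperature before substrate addition. The substrate mix held 12.5 µM H3K4me3 with cofactors 25 µM α-ketoglutarate and 50 µM Fe²⁺. NADH signal gain over 30 min defined activity.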
SNCA expr inhib: reduces expression of the alpha-synuclein gene; actives 0.17% (n = 140,000); HEK-293 SNCA-luciferase knock-in, luminescence, 24 h; Potency, µM (highest dose often 57.2 µM), without a hit: at the highest dose activity change, negative = inhibition, actives largely listed as inhibitors;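 also: potency is read from the fitted curve at half-maximal effect; plate controls were DMSO cells for no effect and cell-free wells for full effect; nearly all actives have a fitted effect of over 45% in size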
The depositor's hits bear a star; i = inactive; ? = inconclusive; / = no result given; [ ] = dose if it differs, or a comment. Unless noted, calls follow the shape of the dose curve; as a rule, active = well fitted curve in the direction sought with a large enough effect; inconclusive = small, poorly fitted or top-dose-only effect, or another doubt; inactive = no such curve, though single readings can be large; an effect the other way counts as inactive or inconclusive.

SMILES	SNCA viab count	IP6K1 inh	KDM5B inhibitor	SNCA expr inhib
COc1ccc(C(=O)N2CCN3C(=O)c4cc(-c5ccc(Cl)cc5)ccc4NC(=O)[C@@H]3C2)cc1	-23%	-15	?	?
CCCS(=O)(=O)N1CCc2n[nH]c(=O)n2CC1	6%	-6	i	?
Cc1ccc(-c2ccc(N)nc2)c2cccnc12	-13%	7	25µM*	-19%
Cc1ccccc1-c1nc2cnccn2c1NCCC(=O)N1CCCCC1	20%	23	25µM*	117%
O=C(NCCC(c1ccccc1)c1ccccc1)c1cc(-c2ccccc2)nc2ccccc12	/	/	i	/
COc1ccccc1CN(C)C1CCOc2ccccc21 (centres undefined)	7%[87.6 µM]	3	i	15%[87.6 µM]
COCc1cc(N2CCc3onc(-c4cccc5ccccc45)c3C2)ncn1	-25%	12	28µM*	?
COc1ccc(-c2cc3c(ccn3Cc3ccncc3)c(N3CCOCC3)n2)cn1	9%[87.6 µM]	-14	?	26%[87.6 µM]
COC(=O)c1ccc(C2C(c3ccc(OC)cc3)=C(O)C(=O)N2CCc2ccccc2)cc1 (centres undefined)	/	/	i	/
COc1ccc(-c2nccn3cc(C(=O)NCc4cccnc4)nc23)cc1	-22%	19	20µM*	37%
O=C1OCCCN1CCNc1ccc(-c2nc(-c3ccccc3F)no2)cn1	-3%	3	28µM*	1%
N#Cc1ccc2nc([C@H]3CCN(Cc4ccccn4)C3)[nH]c2c1	-7%[87.6 µM]	7	35µM*	-12%[87.6 µM]
CCN(C(=O)c1c(O)c2c(Cl)cccc2n(C)c1=O)c1ccccc1	?	/	/	5.4µM*
CCn1cc(-c2cc(C(=O)N3CCCCCC3)c3cccc(C)c3n2)cn1	?	1	32µM*	3%
O=C(N[C@H]1C[C@H]2C(=O)NC[C@@H](CCC(=O)N3CCN(c4ccccn4)CC3)N2C1)C1CC1	5%	1	32µM*	-5%
C/C=C/C=C/C(=O)Nc1ccc(NC(C)=O)c(Cl)c1	/	/	i	/
N#Cc1ccc(C(=O)N2CCC3(CC2)CN(c2ncccn2)CC3CO)cc1 (centres undefined)	-6%	21	22µM*	10%
CCc1nc2c(c(-c3ccc(Cl)cc3)n1)CCN([S+](=O)([O-])c1cccc(OC)c1)CC2	6%	4	i	?
CCN(CC)c1cc(CCC(=O)N2CCC(COC)CC2)ccn1	-6%	-11	25µM*	-17%
NC(=O)CO[C@@H]1CO[C@H]2[C@@H]1OC[C@@H]2NC(=O)Nc1ccccc1	2%[87.6 µM]	-1	i	5%[87.6 µM]
Cn1cc(-c2cnc(Nc3ccc(N4CCOCC4)cc3)c3c2CCO3)cn1	-3%[87.6 µM]	-4	?	78%[87.6 µM]
Cc1cc(C)c(C#N)c(N2CCC3(CCC(=O)N(CC(C)O)C3)CC2)n1 (centres undefined)	-10%	21	28µM*	2%
COc1cc2c(cc1OC)C(C[C@H]1CN(C(=O)Nc3ccc(F)cc3)CC[C@H]1CC(=O)O)=NCC2	5%	-7	28µM*	-8%
COc1ccc(CN2Cc3[nH]cnc3C[C@H]2C(=O)N(C)Cc2ccccc2)c2ccccc12	?	-7	i	-22%
CC1(C)CC(=O)C2=C(C1)OC(N)=C(C#N)C2c1cccc(F)c1 (centres undefined)	/	/	i	/
SMILES	SNCA viab count	IP6K1 inh	KDM5B inhibitor	SNCA expr inhib
CCCCn1c(O)c(C2=Nc3ccccc3SC(c3ccc(O)cc3)C2)c(=O)[nH]c1=O (centres undefined)	/	/	i	/
O=C(Nc1ccc2c(c1)OCO2)C1CCCN(c2cnn(Cc3ccccc3)c(=O)c2)C1 (centres undefined)	?	15	?	51%
Cc1cccc(C)c1N(C)S(=O)(=O)c1ccc2c(c1)C(=O)Nc1cc(Cl)ccc1O2	/	/	i	/
CN1CCOc2c(C(=O)NCc3cccnc3)cc(-c3ccc(CO)cc3)cc21	-12%[87.6 µM]	-11	40µM*	5%[87.6 µM]
COc1cccc(NC(=O)C2CN(C3CCCCC3)C(=O)N2)c1 (centres undefined)	1%[87.6 µM]	-5	/	?
O=C(NCCOc1ccccc1)c1nc2c(o1)CCN(Cc1ccc3[nH]ccc3c1)CC2	-3%[87.6 µM]	3	40µM*	18%[87.6 µM]
CCOc1cc(C2C(C(=O)OC)=C(C)NC3=C2C(=O)c2ccccc23)ccc1OCc1ccccc1 (centres undefined)	/	/	i	/
CCN(c1ccc2c(c1)OCO2)C1CN(C(=O)OC(C)(C)C)C1	-12%	-17	89µM*	4%
Cc1cc(-c2cc3c(ccn3C(C)C)c(C(=O)NCc3c(C)cc(C)[nH]c3=O)n2)ccn1	-19%[87.6 µM]	14	i	-5%[87.6 µM]
CCn1cnnc1-c1nn(C)c2c1CN(C(=O)CCC1CCCC1)CC2	6%	-11	22µM*	-20%
CC(C)c1noc(-c2cccn3c(CNC(=O)c4ccc(Cl)cc4)nnc23)n1	-8%	5	25µM*	-27%
CC(C(=O)N1CCCN(C)c2ccccc21)c1ccccc1 (centres undefined)	0%	-9	i	-5%
COCCN1CCOc2nc(-c3cc(F)cc(OC)c3)ncc2C1=O	2%[87.6 µM]	-7	32µM*	?
O=C(NC1CCCCC1)c1ccc2nnc(Cc3ccc(Cl)cc3)n2c1	-7%	-4	/	-27%
Cc1noc(C)c1-c1cc(-c2cccc3cc[nH]c23)cn2cncc12	?	-15	?	4%[87.6 µM]
COCCCNc1cc(Cl)nc2ccnn12	-1%[87.6 µM]	13	i	40%[87.6 µM]
Cc1nn2c(c1-c1ccccc1OCc1ccccc1)N(Cc1ccc(C(=O)O)s1)CCC2	?	21	?	11µM*
Cc1nnc(SCC(=O)c2ccc(Cl)cc2)n1Cc1ccccc1	/	/	i	/
c1ccc(CN2CCC(Cc3ccc(CN4CCCC4)cc3)CC2)nc1	-11%	8	/	-6%
CN(CCOc1cccc(F)c1)Cc1nc(C2CC2)no1	/	/	i	/
CCOc1ccccc1NC(=O)Cn1c(=O)n(CC)c(=O)c2c1cc(C)n2C	11%	32	i	3%
O=C(CN1CCCc2nc(C3CC3)ncc2C1=O)NCCc1c[nH]c2ccccc12	-4%	6	?	24%
COc1ccc([S+](=O)([O-])c2nnn3c2nc(N2CCOCC2)c2ccccc23)cc1	10%	5	79µM*	41%
O=C(Nc1cccc(Cl)c1)N1CC(n2cc(COc3ccccc3)nn2)C1	1%	21	i	-1%
CNC(=O)c1cc(C)nc2onc(C3CCCN([S+](=O)([O-])c4cccs4)C3)c12 (centres undefined)	/	2	/	/
SMILES	SNCA viab count	IP6K1 inh	KDM5B inhibitor	SNCA expr inhib
CC(=O)N1CCN(c2cncc(C(=O)N3CCOCC3)n2)CC(O)C1 (centres undefined)	5%	10	22µM*	3%
CCCc1noc(-c2ccn3c(CNC(=O)c4ccc5ccccc5n4)nnc3c2)n1	3%	7	13µM*	-13%
CCCNC(=O)CN1CCN(c2ncc(NC(=O)c3ccc(Cl)cc3)cc2C(=O)O)CC1	-3%	-23	?	38%
N=CC1=C(O)CC(c2ccccc2)CC1=O (centres undefined)	/	/	i	/
Cc1cn2nc(C(=O)N3CCSCC3)cc2c(N(C)Cc2ccccc2)n1	-10%	0	?	2%
COc1ccc(Nc2ccc3c(n2)CN(Cc2ccccc2F)C(=O)CO3)cc1	?	-25	35µM*	14%[87.6 µM]
Cc1ccc2c(C(=O)NCc3ccccc3C(F)(F)F)cc(NC(=O)C(C)C)cc2n1	-4%	4	25µM*	-20%

Compound activity: PubChem BioAssay, National Center for Advancing Translational Sciences (NCATS)
